Screening results as filed in PubChem.
Rows were chosen to be rich in hits. Some 7.4% of all compounds tested hit in one or more screens of this group.
ELG1 genotoxic: qHTS screen for small molecules that induce genotoxicity in human embryonic kidney (HEK293T) cells expressing luciferase-tagged ELG1; HEK293T ELG1-luciferase reporter, luminescence, 16 h; Potency, µM (top dose mostly 46 µM), for inactives: at the highest dose activity change, positive = activation, usual class: activators; hit rate 1.3% among 330,000; AID 504466, 2011; note: % of control where 0% means no effect; nearly all actives have a fitted effect of over 60% in size
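After overnight (16 hr) compound treatment at 37 °C, ELG1-luciferase HEK293T cells were lysed with ONE-Glo; luminescence quantified 30 min later at room temperature.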
NPC1 promoter act: qHTS Assay for NPC1 Promoter Activators | Huh7 NPC1 promoter luciferase reporter, 24 h | hit rate 2.4% among 320,000 | Potency, µM (doses to about 9.22 µM), without a hit: top-dose activation, most hits filed as activators | AID 485313, 2010; note: % of control where 0% means no effect; nearly all actives have a fitted effect of over 60% in size
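In 1536-well qHTS, Huh7 cells harboring an NPC1 promoter–luciferase construct received compound for 24 h; activation was quantified by luminescence following luciferase reagent addition.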
Luc counter: Counterscreen for Luciferase (Kinase-Glo TM) Inhibition; Luciferin 4-monooxygenase (Photuris pensylvanica), Q27757; Kinase-Glo luciferase, ATP luminescence, 8 min; Potency, µM (highest dose often 38.3 µM), inactives show top-dose activity change, negative = inhibition, usual class: inhibitors; hit rate 0.28% among 200,000; AID 1379, 2008; note: % is set by controls: 0 for no effect and ±100 for the full control effect; nearly all actives have a fitted effect of over 60% in size
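Compound is pinned into ATP-containing buffer (10 uM ATP, imidazole pH 7.2, 7 mM MgCl2). Kinase-Glo luciferase reagent is then added. Light output is recorded following an 8-min room-temperature incubation.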
FLuc counter: qHTS profiling assay for firefly luciferase inhibitor/activator using purifed enzyme and Km concentrations of substrates (counterscreen for miR-21 project); purified FLuc, Km substrates, luminescence inhibition; Luciferin 4-monooxygenase (Photinus pyralis), P08659; Potency, µM (highest dose often 57.5 µM), for inactives: at the top dose activity change, negative = inhibition, hits mostly inhibitors; hit rate 6.9% among 360,000;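 note: plate controls were vehicle for no effect and reference inhibitor for full effect; nearly all actives have a fitted effect of over 55% in size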
Target sequence (P08659 whole entry, looked up): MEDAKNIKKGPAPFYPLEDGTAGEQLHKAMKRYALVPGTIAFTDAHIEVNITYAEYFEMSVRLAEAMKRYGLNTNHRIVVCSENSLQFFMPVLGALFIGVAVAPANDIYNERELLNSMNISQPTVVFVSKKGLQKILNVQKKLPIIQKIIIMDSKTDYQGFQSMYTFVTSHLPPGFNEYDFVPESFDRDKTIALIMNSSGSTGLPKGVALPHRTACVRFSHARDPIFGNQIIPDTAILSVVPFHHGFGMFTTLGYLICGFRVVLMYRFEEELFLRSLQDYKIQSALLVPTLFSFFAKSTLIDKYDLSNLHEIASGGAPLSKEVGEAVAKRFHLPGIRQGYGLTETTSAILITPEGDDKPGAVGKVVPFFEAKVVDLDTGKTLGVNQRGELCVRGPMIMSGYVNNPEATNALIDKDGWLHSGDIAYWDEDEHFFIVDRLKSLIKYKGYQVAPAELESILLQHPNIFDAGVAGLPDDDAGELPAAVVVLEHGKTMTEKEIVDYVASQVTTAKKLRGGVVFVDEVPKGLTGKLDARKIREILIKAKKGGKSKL
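Purified P. pyralis luciferase (10nM final) with 10uM D-luciferin and 10uM ATP (Km levels) in 50mM Tris acetate pH 7.5, 10mM Mg acetate, 0.01% Tween-20, 0.05% BSA; qHTS 6-point titration, ~60 µM downward; luminescence read.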
SMN2 splice enh: qHTS Assay for Enhancers of SMN2 Splice Variant Expression; HEK293 SMN2-luciferase splicing reporter, luminescence, 30-36 h; Potency, µM (top dose mostly 46.1 µM), inactives show at the top dose activity change, positive = activation, actives largely listed as activators; hit rate 2.8% among 210,000; note: % of control where 0% means no effect; nearly all actives have a fitted effect of over 55% in size
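HEK293 cells carry an SMN2 […]–luciferase reporter in which exon 7 inclusion puts luciferase in frame. Cells were plated 10-12 h before compound addition, then incubated 30-36 h at 37C. ONE-Glo luminescence was read; sodium butyrate at 4.5 mM final served as control.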
Rab9 promoter act: qHTS Assay for Rab9 Promoter Activators; Potency, µM (series often up to 9.22 µM), for inactives: at the top dose activation, negative = inhibition, usual class: activators; hit rate 2.8% among 320,000; Huh7 Rab9 promoter-luciferase reporter, luminescence, 24 h; note: % of control where 0% means no effect; nearly all actives have a fitted effect of over 60% in size
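Luminescence read-out: Huh7 cells stably expressing Rab9-luciferase, treated 24 h with compound at 37 °C, then lysed with luciferase reagent for 10 min at ambient before reading.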
* marks the source's active call; other numbers are inactive results; ? = inconclusive; . = not tested or not shown; [ ] = remark or other dose. Calls come from the whole dose curve; as a rule, active = well fitted curve in the direction sought with a large enough effect; inconclusive = small, poorly fitted or top-dose-only effect, or another doubt; inactive = no such curve, though single readings can be large; an effect the other way counts as inactive or inconclusive. Potency is the fitted concentration of half-maximal effect.

SMILES | ELG1 genotoxic | NPC1 promoter act | Luc counter | FLuc counter | SMN2 splice enh | Rab9 promoter act
Cc1cccc(-n2nc3c(c2NC(=O)C(C)C)CSC3)c1 | 0.0%[9.26 µM] | -3.7% | . | 3.6% | . | 0.0%
O=C(CNc1ccc(Br)cc1)NC(=O)NC1CCCCC1 | 1.1% | -0.6% | . | -1.3% | . | -2.3%
CC(C)(C)C(=O)Nc1cccc(-c2nc3ccccc3c(=O)o2)c1 | 10.7% | ? | -1.2% | 15.1µM* | -2.7% | ?
COc1cc(CN(C(=O)c2cc3ccccc3oc2=O)C2CCS(=O)(=O)C2)cc(OC)c1OC (stereo not drawn) | 2.9% | -1.0% | . | -16.5% | 2.4% | -0.4%
O=C(c1cc([N+](=O)[O-])cc([N+](=O)[O-])c1)N1CCOCC1 | 0.8% | -1.4% | 2.9% | -0.7% | . | -3.9%
CCOC(=O)C1CCN(C(=O)c2cc3cc4ccc(C)cc4nc3o2)CC1 | ? | 0.891µM* | . | ? | . | 0.447µM*
COc1ccc2c(c1)CC/C2=N\OC(=O)c1cccc(C)c1 | ? | 3.55µM* | -10.7% | 1.51µM* | 10.7% | ?
Cc1cc(NC(=O)/C=C/c2ccco2)ccc1NC(=O)c1ccccc1 | -0.3% | 0.4% | -20.2% | ? | . | 9.8%
O=C(CN1C(=O)S/C(=C\C=C\c2ccccc2)C1=O)Nc1cccc(O)c1 | ? | 21.4% | -2.8% | 12µM* | 71.4% | ?
CCc1ccc2oc(-c3ccc(C)c(NC(=O)c4ccc(C#N)cc4F)c3)nc2c1 | . | . | . | 16.9µM* | -10.2% | .
Cc1ccn2c(=O)c(NC(=O)c3cccs3)c(C)nc2c1 | 2.0% | -7.1% | . | -7.3% | . | -5.7%
CCOc1cc(C(=S)N2CCCCC2)ccc1OCC(=O)NCc1ccccc1 | 0.5% | 0.8% | 16.1% | 16.9µM* | -26.2% | -5.8%
Cc1cc(C)c2nc(N3CCCC(C(=O)NCCCN4CCOCC4)C3)sc2c1 (stereo not drawn) | 15.4% | 23.3% | -3.8% | ? | 14.1µM* | ?
Cc1ccc(C)c(OCCCn2c(-c3ccc(Cl)cc3)nc3ccccc3c2=O)c1 | . | . | . | -2.2% | -7.4% | .
O=C(O)CN1C(=O)/C(=C/c2ccc(SCc3ccccc3)o2)SC1=S | 0.5% | -3.5% | -2.8% | 19µM* | 15.2% | -1.9%
O=C(O)/C=C/C(=O)Nc1ccccc1C(=O)OCC(=O)c1ccc2c(c1)OCCO2 | 12.4% | 1.9% | ? | 0.19µM* | -0.9% | 15.5%
Brc1ccc(-c2nc(-c3ccccn3)no2)o1 | ? | 0.562µM* | 12.6µM* | 1.51µM* | 2.51µM* | ?
c1ccc(C2Nc3ccccc3-c3nc4ccccc4n32)cc1 (stereo not drawn) | ? | 3.1% | -3.3% | 21.3µM* | 25.6% | 5.6%
COc1cccc(NC(=O)c2cnc(SCC(=O)N3CCCc4ccccc43)n(C)c2=O)c1 | . | . | . | -13.6% | . | .
O=C(/C=C/c1ccco1)Nc1sc2c(c1C(=O)O)CCC2 | 1.7% | 3.55µM* | -9.5% | 13.5µM* | 28.2µM* | ?
COc1cccc(NC(=O)c2oc3ccccc3c2NC(=O)c2cc3ccccc3o2)c1 | . | . | . | ? | 1.1% | .
Cc1csc2nc(-c3cccc(NC(=O)c4cccc(F)c4)c3)cn12 | . | . | . | 9.53µM* | . | .
O=C(COCc1cc(-c2ccc3c(c2)OCO3)on1)Nc1cccnc1 | 2.4% | -4.7% | . | 21.3µM* | . | -0.9%
NC(=O)Nc1ccccc1C(=O)Nc1ccc2ccccc2c1 | -0.1% | 3.2% | . | -14.2% | . | 19.5%
NNC(=O)Cn1c(COc2ccc(Cl)cc2)nc2ccccc21 | 4.8% | -4.6% | -7.1% | 12µM* | 6.4% | 2.5%
SMILES | ELG1 genotoxic | NPC1 promoter act | Luc counter | FLuc counter | SMN2 splice enh | Rab9 promoter act
Cc1cc(SCC(=O)N/N=C/c2ccc(O)c(O)c2)c(C)cc1Br | -9.1% | -6.9% | -2.2% | 5.7% | 18.1% | 0.6%
O=C(/C=C\Nc1ccccn1)c1ccccc1 | 0.517µM* | 0.631µM* | ? | 0.675µM* | 2µM* | 0.355µM*
CC(=O)c1cccc(NC(=O)c2ccc3ccccc3c2)c1 | ? | 3.16µM* | . | 1.9µM* | . | 2.82µM*
Cc1cn2c(=O)cc(COC(=O)c3ccc(NC(=O)c4ccc(C(C)(C)C)cc4)cc3)nc2s1 | . | . | . | -18.1% | . | .
CCc1cc(C(=O)O)c(NC(=O)/C=C/c2ccc(OC)c(OC)c2)s1 | 0.3% | -4.7% | 4.3% | ? | 6.6% | -8.2%
CCOc1ccc(CCNC(=O)CCCc2cc(-c3ccc(OCC)cc3)on2)cc1 | . | . | . | -7.9% | -0.4% | .
Cc1occc1C(=O)Nc1sc2c(c1C(N)=O)CCC(C(C)(C)C)C2 (stereo not drawn) | 14.1% | 4.0% | 15.4% | ? | -9.3% | 17.2%
COc1ccc(Cl)cc1NC(=S)NNC(=O)c1cccs1 | -4.2% | -2.4% | -12.2% | 26.9µM* | . | -9.9%
Cc1ccc(-c2cc3onc(-c4ccccc4)c3c(=O)n2C)cc1 | ? | ? | . | 0.135µM* | . | ?
Cc1ccc(N2CC(NC(=O)CCCc3ccccc3)CC2=O)cc1 (stereo not drawn) | . | . | . | -10.9% | . | .
O=c1c2ccccc2nc2ccc(NCc3cccs3)nn12 | -20.1% | 3.55µM* | -1.9% | 8.49µM* | 15.8µM* | 1.58µM*
Cc1noc(C)c1C(=O)Nc1nc2ccccc2s1 | ? | 19.2% | . | 16.9µM* | . | ?
Cc1nc(-c2cccc(N)c2)cs1 | 18.7% | 10.6% | 4.4% | -15.0% | 6.9% | -1.0%
CCNC(=O)c1ccc(C)c(-n2c(C)nc3cccnc32)c1 | . | . | . | 1.0% | . | .
Cc1ccc(N=Nc2[nH]c3ccccc3c2O)cc1 | ? | 5.2% | -4.6% | ? | 12.6µM* | 19.4%
CCCCCCSc1cccc(-c2nc3ccc(Cl)cn3c2NCc2ccccc2)c1 | -0.5% | -4.3% | . | 4.2% | . | -3.3%
Cc1ccc(N2CC(NC(=O)N3CCN(C(=O)c4ccco4)CC3)CC2=O)cc1 (stereo not drawn) | -1.4% | 0.6% | . | -2.0% | . | 2.7%
O=C(COC(=O)c1cccnc1Cl)NCCc1ccc(F)cc1 | 2.2% | . | . | . | . | .
COc1ccccc1/C=C/C=C1\Oc2c(ccc(O)c2CN2CCN(CCO)CC2)C1=O | 8.7% | 3.0% | -1.9% | 3.79µM* | 24.5% | 2.8%
CSc1nc2ccc3nc(NC(=O)c4ccccc4)sc3c2s1 | ? | 3.16µM* | -1.6% | ? | ? | 3.55µM*
Cc1ccc(NC(=O)c2cnc3ccccc3n2)cc1C | ? | 0.199µM* | . | 2.39µM* | . | 0.501µM*
Cc1c(C)n(CCO)c2ncnc(Nc3ccc(F)cc3)c12 | ? | 24.7% | . | 19µM* | . | ?
